Screening data deposited in PubChem by National Center for Advancing Translational Sciences (NCATS).
TDP1 block = blocks human tyrosyl-DNA phosphodiesterase 1; 350,000 compounds, 0.28% hits; Potency, µM (titrated, usually from 130 µM), usual class: inhibitors; recombinant TDP1, AlphaScreen DNA substrate cleavage; AID 485290; also: nearly all actives have a fitted effect of over 40% in size
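Enzyme-compound mixtures sat 15 min at room temperature, followed by a 5 min reaction with 15 nM final substrate and 10 min with AlphaScreen beads. Recombinant human Tdp1 was used at 1 nM final.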
PTAP TSG101 blk = blocks PTAP/TSG101 interaction to inhibit HIV-1 budding; Q99816; Fluorescence polarization, FITC-PTAP peptide / Tsg101 binding; Potency, µM (titrated, usually from 115 µM), hits mostly inhibitors; 340,000 tested, under 10 active; AID 493005; active = well fitted inhibition curve with a large enough effect in the main read-out, with a control signal flat, not every such curve was filed as active; inconclusive = small, poorly fitted or top-dose-only effect, or effect the other way, or a change in a side signal; inactive = no such curve, though single readings can be large or run the other way
Target sequence (Q99816 whole entry, looked up): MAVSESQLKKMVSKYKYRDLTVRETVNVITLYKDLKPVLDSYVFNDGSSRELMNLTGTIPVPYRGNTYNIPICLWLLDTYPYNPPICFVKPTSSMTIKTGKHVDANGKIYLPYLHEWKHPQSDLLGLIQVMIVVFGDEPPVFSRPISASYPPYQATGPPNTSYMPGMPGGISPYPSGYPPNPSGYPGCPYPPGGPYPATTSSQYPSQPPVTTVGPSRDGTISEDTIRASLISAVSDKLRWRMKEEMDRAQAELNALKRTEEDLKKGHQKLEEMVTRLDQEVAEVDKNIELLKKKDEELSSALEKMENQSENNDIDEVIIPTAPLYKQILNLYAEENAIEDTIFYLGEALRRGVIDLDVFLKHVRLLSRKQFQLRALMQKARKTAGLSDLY
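Compounds were pin-transferred onto Tsg101 binding domain (10 uM final) in HEPES pH 7.5 buffer, then FITC-PTAP peptide was added at 50 nM final. After 20 min at RT, polarization reported peptide displacement across a qHTS concentration series.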
ClpP mod = qHTS Assay for Activators of ClpP | purified B. subtilis ClpP, FRET peptide cleavage, 20 min | ATP-dependent Clp protease proteolytic subunit (Bacillus subtilis (strain 168)), P80244 | AID 651965, 2013 | Potency, µM (doses to about 57.5 µM) | 340,000 compounds, 1.9% hits; active = well fitted falling curve with a large enough effect; inconclusive = small, poorly fitted or top-dose-only effect; inactive = no such curve, though single readings can be large or run the other way; also: the source files actives as falling curves though it sought activators and does not explain the sign; nearly all actives have a fitted effect of over 65% in size
Target sequence (P80244 whole entry, looked up): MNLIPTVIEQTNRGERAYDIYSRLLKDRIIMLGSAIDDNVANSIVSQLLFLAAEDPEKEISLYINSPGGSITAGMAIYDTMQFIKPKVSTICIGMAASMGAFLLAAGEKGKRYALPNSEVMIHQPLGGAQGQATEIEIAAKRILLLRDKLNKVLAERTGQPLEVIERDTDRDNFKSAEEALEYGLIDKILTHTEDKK
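Purified B. subtilis ClpP, 10 microg/mL final in Tris/HCl pH8 with KCl, BSA, glycerol and Tween-20, cleaved an Abz/nitrotyrosine-quenched decapeptide. Fluorescence (ex 320, em 430) was read at 0 and 20 min at room temperature. Delta was normalized to 5.8 microM ADEP and DMSO/no-enzyme controls.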
Rango dissoc inh = inhibition of RanGTP-driven Rango-importin beta dissociation; O95149+P62826; Biochemical FRET Rango-importin beta, RanGTP-induced dissociation; Potency, µM (top dose mostly 46.1 µM); 340,000 compounds, 0.071% hits; AID 540253; calls by dose curve; also: nearly all actives have a fitted effect of over 45% in size
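Rango/importin beta premix (0.1/0.25 uM final), PBS + 1 mM DTT + 0.02% Tween-20 + 0.1% BSA; cpd 5 min RT; FRET pre-read; + RanGTP-RCC1 (0.6 uM Ran, 2 mM GTP, 0.2 uM RCC1); 45 min RT; FRET post-read, ex 430, em 486/530 nm.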
Rango complex inh = inhibitors of Rango-importin beta complex formation; Rango CFP/YFP FRET sensor + importin beta, 45 min; Potency, µM (doses to about 92.2 µM); 340,000 compounds, 0.031% hits; AID 540263; calls by dose curve; also: nearly all actives have a fitted effect of over 15% in size
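FRET biosensor (snurportin 1 IBB flanked by EYFP and cerulean), 50 nM, with compound 5 min, then 0.125 microM importin beta in PBS, 1 mM DTT, 0.02% Tween-20, 0.1% BSA. CFP/YFP ratio read after 45 min at room temperature; pre-read flags interference.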
ALOX12 inh = ALOX12 (human) lipoxygenase inhibition. P18054. Potency, µM (highest dose often 108 µM), actives largely listed as inhibitors. 580,000 compounds, 1.1% hits. purified 12hLO, xylenol orange hydroperoxide absorbance. AID 1671190
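Purified human 12hLO at 150 nM in 25 mM Hepes, 0.01% Triton X-100, pH 7.0, preincubated 15 min at room temperature with compound. Reaction started with 40 uM arachidonic acid, 30 min at room temperature. Hydroperoxide measured by Fe-xylenol orange, 573/405 nm absorbance ratio.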
Hits are given with their value; . = inactive; ? = inconclusive; / = no result given; [ ] = dose if it differs, or a comment. The list is not random: actives were taken first. Their share in the collection is about 2.4%. Unless noted, calls follow the shape of the dose curve; as a rule, active = well fitted curve in the direction sought with a large enough effect; inconclusive = small, poorly fitted or top-dose-only effect, or another doubt; inactive = no such curve, though single readings can be large; an effect the other way counts as inactive or inconclusive.

SMILES	TDP1 block	PTAP TSG101 blk	ClpP mod	Rango dissoc inh	Rango complex inh	ALOX12 inh
Cc1cc(C)cc(C(=O)Nc2ccc(-c3cn4cccnc4n3)cc2)c1	.	/	.	/	/	.
NC(=O)COC(=O)c1cc(-c2ccco2)nc2ccccc12	/	.	/	?	?	28µM
COc1ccc2cc(C(=O)N3CCN(c4ccccc4OC)CC3)[nH]c2c1	/	.	.	.	.	15.8µM
O=C(NN1C(=O)C2CC=C(Cl)CC2C1=O)c1ccncc1 (stereo unspecified)	35µM	.	.	.	.	.
Nc1nc(Nc2ccccc2)nc(N2CCOCC2)c1[N+](=O)[O-]	.	.	15.8µM	.	.	.
COc1ccc(/C=C2\C(=O)ON=C2c2cccc([N+](=O)[O-])c2)cc1	.	/	/	/	/	32µM
COc1ccc(-c2ccc(-c3noc(-c4ccccc4F)n3)c(OC)n2)cc1	.	.	?	.	.	.
O=C(O)CN1C(=O)/C(=C\c2cn(-c3ccccc3)nc2-c2ccccc2)SC1=S	.[0.0935 µM]	.	/	.	.	/
O=C(OCC(=O)N1CCC(Cc2ccccc2)CC1)c1ccccc1NCCO	.[0.505 µM]	.	/	.	?	?
CC(=O)c1c(C(C)=O)c(C)n(-c2ccc(C(=O)O)cc2)c1C	.	.	.	.	.	.
CN(C)c1cc(N2CCCC(NC(=O)c3ccc(C#N)cc3)C2)ncn1 (stereo unspecified)	/	/	/	/	/	.
O=C(Nc1ccc(F)c(F)c1)C1CCN(C(=O)c2ncn3c2COC(c2ccc(F)cc2)C3)CC1 (stereo unspecified)	/	/	/	/	/	.
Cc1ccc(N2CC(c3nc4ccc(C)cc4[nH]3)CC2=O)cc1 (stereo unspecified)	/	/	/	/	/	.
O=C1ON=C(c2ccccc2)/C1=C/c1ccco1	.	.	.	.	.	7.9µM
Cn1c(=O)cc(C(=O)NC2CCCc3c2[nH]c2c(Cl)cccc32)c2ccccc21 (stereo unspecified)	/	/	/	/	/	.
COc1cc(CN(CC(=O)NC(=O)NCC(C)C)C2CC2)ccc1OC(F)F	/	/	/	/	/	.
N=C1/C(=C\c2ccc(OC(=O)c3ccc(F)cc3)cc2)C(=O)N=C2SC(N3CCOCC3)=NN12	56µM	.	.	.	.	.
CC(C)CNc1ncnc2c1ncn2[C@H]1CN(Cc2cccc3ccccc23)C[C@@H](CO)O1	/	/	.	/	/	?
Cc1ncsc1CCC(=O)N1CCC2(CCNCC2)CC1	/	/	/	/	/	16µM
O=C1c2ccccc2NC(c2ccncc2)N1c1ccccn1 (stereo unspecified)	.	.	28.2µM	.	.	.
CC(C)NC(=O)C(=O)c1c(-c2ccccc2)[nH]c2ccccc12	/	/	/	/	/	.
COc1ccc(-c2cc(C(=O)NCc3c(C)cc(C)[nH]c3=O)c3c(c2)N(C(C)C)CCO3)cc1	/	/	/	/	/	.
Cc1c(C(=O)C(=O)Nc2ccc(F)cc2)c2ccccc2n1C	/	/	/	/	/	.
O=C1CC(c2ccc(O)c(O)c2)Oc2c1ccc(O)c2O (stereo unspecified)	/	.	.	.	.	35µM
c1coc(-c2ccnc3nc(-c4cccs4)nn23)c1	/	/	/	/	/	.
SMILES	TDP1 block	PTAP TSG101 blk	ClpP mod	Rango dissoc inh	Rango complex inh	ALOX12 inh
Cc1c(N=C2Nc3cccc4cccc2c34)c(=O)n(-c2ccccc2)n1C	.	?	.	2.59µM	?	.
CC(=O)c1cccc(OCC(=O)N(C)CC(=O)NCc2ccco2)c1	7.08µM	.	.	.	?	.
COc1ccc(CC(=O)N2CCCN(c3cc(-c4ccccc4)[nH]n3)CC2)cc1OC	/	/	/	/	/	.
CCc1nnc(NS(=O)(=O)c2ccc(NC(=S)NC(=O)/C=C/c3ccc(F)cc3)cc2)s1	.	.	.	.	.	10µM
Cn1c(=O)[nH]c(=O)c2c1nc(CN(Cc1ccccc1)Cc1ccccc1)n2Cc1ccccc1F	/	/	/	/	/	.
CC(C)(C)c1nc2c3cnn(-c4ccc(F)cc4)c3ncn2n1	/	/	/	/	/	.
CC(C)NC(=S)NC(c1ccccc1)(c1ccccc1)c1ccccc1	/	.	.	.	.	40µM
Cc1c(NC(=O)CCC(C)C)cccc1C(=O)N1CCc2sccc2C1	/	/	/	/	/	.
CCOc1ccc(-n2nc(CO)c(C(=O)NCC(C)O)n2)cc1 (stereo unspecified)	.	/	14µM	/	/	.
COc1ccccc1N1C(=O)NC(NC(=O)c2ccccc2Cl)(C(F)(F)F)C1=O (stereo unspecified)	/	/	/	/	/	.
Cc1cccc(N/N=C/c2ccc(F)c(F)c2)c1	/	/	/	/	/	5.62µM
O=C1c2ccccc2NC(c2cccc(Cl)c2)N1N=C1CCCCCC1 (stereo unspecified)	.	.	20µM	.	.	.
